A short description of test [1]: Human pregnane X receptor (PXR) small molecule agonists, qHTS cell viability counter screen (AID 1346977). Also: nearly all actives have a fitted effect of over 50% in size. The method in brief: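 PXR-Luc HepG2 cells in medium with 5% charcoal-stripped FBS were pre-incubated 5hr, then exposed to compounds for 24hr at 37C. Viability was read in the same wells by CellTiter-Fluor fluorescence, reagent added after 23hr with a 1hr incubation.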

Test [2] is described as follows: Caspase-3/7 induction in HepG2 cells by small molecules, qHTS assay (AID 1346978). Also: nearly all actives have a fitted effect of over 15% in size. Summed up: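 Wild-type HepG2 cells (2,000/well) were settled 5 h at 37 C, 5% CO2, then exposed to compounds in DMSO for 17 h. Caspase-3/7 activity was read by luminescence 30 min after adding Caspase-Glo 3/7 reagent at room temperature.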
Background: In qHTS, concentration-response curves come from the screen itself.

A short description of test [3]: Caspase-3/7 induction in CHO-K1 cells by small molecules, qHTS cell viability counter screen (AID 1346979). Also: nearly all actives have a fitted effect of over 35% in size. Also: potency is read from the fitted curve at half-maximal effect. The method in brief:
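Wild-type CHO-K1 cells were seeded at 1,500 per well, rested 5hr at 37 C, then exposed to compounds in DMSO. After 16hr, CellTiter-Fluor reagent was added and fluorescence read 1hr later as the viability measure.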

Test [4] is described as follows: Caspase-3/7 induction in CHO-K1 cells by small molecules, qHTS assay (AID 1346980). Also: nearly all actives have a fitted effect of over 15% in size. Summed up: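 Wild-type cells were seeded at 1,500 per well and settled 5 hr at 37 C, 5% CO2, then exposed to DMSO-dissolved compounds for 17 hr. Caspase-Glo 3/7 reagent was added, and luminescence was read after 30min at room temperature.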
The nature of test [5]: Caspase-3/7 induction in HepG2 cells by small molecules, qHTS cell viability counter screen (AID 1346981). Also: nearly all actives have a fitted effect of over 30% in size. Also: potency is read from the fitted curve at half-maximal effect. As to activity change, negative = cytotoxicity: series mostly up to about 92 µM. Summed up: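 HepG2, WT, 2,000 cells/well; 5 hr pre-incubation 37 C/5% CO2; compound pin-transferred from DMSO; 16 hr exposure; CellTiter-Fluor, 1 hr; fluorescence read.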
Test [6] addresses Nuclear receptor subfamily 1 group I member 2 (Homo sapiens) (UniProt O75469). Put plainly: Human pregnane X receptor (PXR) small molecule agonists, qHTS assay (AID 1346982). Also: nearly all actives have a fitted effect of over 35% in size. Also: potency is read from the fitted curve at half-maximal effect. The method in brief: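 Luciferase signal from ONE-Glo (30 min, room temperature) measured activation of hPXR-driven CYP3A4 reporter expression in PXR-Luc HepG2 cells treated with compounds for 24 hr at 37 C.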

The target in test [7] is Cytochrome P450 2D6 (Homo sapiens) (UniProt P10635). The test is described as follows: Cytochrome P450 Family 2 Subfamily D Member 6 (CYP2D6) small molecule antagonists: luciferase reporter qHTS assay (AID 1671196). Also: nearly all actives have a fitted effect of over 50% in size. Also: potency is read from the fitted curve at half-maximal effect. As to activity change, negative = inhibition: series mostly up to about 120 µM. Summed up:
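Read-out is luminescence from luciferin formed by CYP2D6 turnover of a proluciferin substrate, recorded as relative luminescence units. Reactions ran 1 h at room temperature after NADPH regeneration solution was added.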
A general note: Reporter assays use an easily measured gene product as a stand-in for the process of interest.

Test [8] has as its target Cytochrome P450 2C19 (Homo sapiens) (UniProt P33261). The test is described as follows: Cytochrome P450 Family 2 Subfamily C Member 19 (CYP2C19) small molecule antagonists: luciferase reporter qHTS assay (AID 1671197). Also: nearly all actives have a fitted effect of over 65% in size. Also: potency is read from the fitted curve at half-maximal effect. As to activity change, negative = inhibition: series mostly up to about 120 µM. Summed up:
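Relative luminescence units recorded 20 min after the detection reagent stopped a 1 h, 37C CYP2C19 reaction on proluciferin substrate, which was started by NADPH regeneration following 10 min room-temperature compound preincubation; ketoconazole positive control.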

Test [9] concerns the target Cytochrome P450 2C9 (Homo sapiens) (UniProt P11712). The test is described as follows: Cytochrome P450 Family 2 Subfamily C Member 9 (CYP2C9) small molecule antagonists: luciferase reporter qHTS assay (AID 1671198). Also: nearly all actives have a fitted effect of over 50% in size. Also: potency is read from the fitted curve at half-maximal effect. As to activity change, negative = inhibition: series mostly up to about 120 µM. Summed up: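 CYP2C9 activity was measured with a P450-Glo proluciferin substrate. Enzyme–substrate mix was held with compound for 10 min at room temperature, then NADPH regeneration solution was added for 1 h at 37C. Luciferin product was read as luminescence.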

In test [10] the target is Voltage-gated inwardly rectifying potassium channel KCNH2 (Homo sapiens) (UniProt Q12809). The test is described as follows: Human Ether-a-go-go-Related Gene (hERG) channel small molecule antagonists: fluorescence cell-based qHTS assay (AID 1671200).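 Also: hERG-expressing U2OS cells given a thallium stimulus after FluxOR II dye loading; series mostly up to about 77 µM; nearly all actives have a fitted effect of over 50% in size.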 Summed up:
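U2OS cells expressing the channel were plated at 1000 cells/well, incubated overnight at 37 C, then loaded with FluxOR II thallium-sensitive dye for 1 h at room temperature in the dark, with a further 10 min at room temperature before stimulation.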
(In general: hERG is a cardiac potassium channel; its block is linked to QT prolongation.)

The target in test [11] is Cytochrome P450 3A4 (Homo sapiens) (UniProt P08684). The test is described as follows: Cytochrome P450 Family 3 Subfamily A Member 4 (CYP3A4) small molecule antagonists: luciferase reporter qHTS assay (AID 1671201). Also: nearly all actives have a fitted effect of over 50% in size. Also: potency is read from the fitted curve at half-maximal effect. As to activity change, negative = inhibition: series mostly up to about 120 µM. The method in brief:
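P450-Glo CYP3A4 system with proluciferin substrate; compounds preincubated 10 min RT with enzyme-substrate mix, then NADPH regeneration added for 1 h RT. Detection reagent 20 min, luminescence read as relative luminescence units.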

The target of test [12] is Nuclear receptor subfamily 1 group I member 2 (Rattus norvegicus) (UniProt Q9R1A7). The test is described as follows: Rat pregnane X receptor (rPXR) activation by small molecules, qHTS assay (AID 1346983). Also: nearly all actives have a fitted effect of over 20% in size. Conditions: rPXR luciferase reporter cells, One-Glo luminescence, 24 h; max activation: active compounds read high. Summed up: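 Cell-based rPXR luciferase reporter assay, 2,000 cells per well, rested 5hr at 37 C before compound addition in DMSO, then 24 hr at 37 C. One-Glo reagent was added and luminescence read after 30 min at room temperature.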
Sequence of Nuclear receptor subfamily 1 group I member 2 (Rattus norvegicus) (Q9R1A7 whole entry, looked up): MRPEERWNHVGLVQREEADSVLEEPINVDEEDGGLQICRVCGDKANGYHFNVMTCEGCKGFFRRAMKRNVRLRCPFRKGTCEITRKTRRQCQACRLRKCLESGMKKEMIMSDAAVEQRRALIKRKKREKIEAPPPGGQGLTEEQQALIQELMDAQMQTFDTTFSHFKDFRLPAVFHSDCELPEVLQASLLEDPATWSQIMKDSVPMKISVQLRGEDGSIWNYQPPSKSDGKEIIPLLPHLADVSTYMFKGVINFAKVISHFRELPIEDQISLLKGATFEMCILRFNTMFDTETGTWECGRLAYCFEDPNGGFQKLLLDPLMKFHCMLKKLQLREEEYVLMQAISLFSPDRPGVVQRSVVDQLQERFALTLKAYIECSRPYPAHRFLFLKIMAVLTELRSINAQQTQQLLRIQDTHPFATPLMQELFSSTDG

For test [13], the target named is Nuclear receptor subfamily 1 group I member 2 (Homo sapiens) (UniProt O75469). Put plainly: CYP3A4 induction through human pregnane X receptor (PXR) by small molecules, qHTS assay (AID 1346984). Also: nearly all actives have a fitted effect of over 40% in size. Also: potency is read from the fitted curve at half-maximal effect. Summed up: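 Luminescence readout: luciferase signal after One-Glo (30 min, room temperature), following 3 h at 37C with 3uM final Luciferin-IPA P450 substrate. Cells were DPX-2 (HepG2, PXR/CYP3A4-luc co-transfected) dosed for 24 h.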
Sequence of Nuclear receptor subfamily 1 group I member 2 (Homo sapiens) (O75469 whole entry, looked up): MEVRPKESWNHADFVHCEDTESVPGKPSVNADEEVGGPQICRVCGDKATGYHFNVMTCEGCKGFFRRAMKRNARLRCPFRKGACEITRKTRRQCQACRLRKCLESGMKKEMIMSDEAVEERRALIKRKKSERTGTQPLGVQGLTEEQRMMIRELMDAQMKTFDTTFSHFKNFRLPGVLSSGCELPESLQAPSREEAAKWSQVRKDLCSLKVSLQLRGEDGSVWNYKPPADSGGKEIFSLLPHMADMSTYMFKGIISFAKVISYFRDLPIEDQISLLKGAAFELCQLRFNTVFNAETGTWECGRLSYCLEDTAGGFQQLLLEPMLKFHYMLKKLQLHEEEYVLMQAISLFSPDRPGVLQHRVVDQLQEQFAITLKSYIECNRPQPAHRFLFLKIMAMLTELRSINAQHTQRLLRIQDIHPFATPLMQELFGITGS

Test [14] has the same target. Put plainly: Human pregnane X receptor (PXR) activation by small molecules, qHTS assay (AID 1346985). Also: nearly all actives have a fitted effect of over 40% in size. The method in brief: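 DPX-2 cells (HepG2 co-transfected with a PXR response element and a CYP3A4-promoter luciferase construct) were seeded at 2,000 per well, rested 5 hr at 37C, then exposed to DMSO-dissolved compounds for 24 hr. Activation was read as luciferase luminescence.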

Test [15] concerns the target Cytochrome P450 1A2 (Homo sapiens) (UniProt P05177). The test is described as follows: Cytochrome P450 Family 1 Subfamily A Member 2 (CYP1A2) small molecule antagonists: luciferase reporter qHTS assay (AID 1671199). Also: nearly all actives have a fitted effect of over 50% in size. Also: potency is read from the fitted curve at half-maximal effect. As to activity change, negative = inhibition: series mostly up to about 120 µM. Summed up: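 P450-Glo CYP1A2, 1536-well qHTS: enzyme/proluciferin substrate + cpd (DMSO), 10 min RT; NADPH regen, 1 h RT; detection reagent, 20 min; luminescence, RLU.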

For test [16], the target named is Thyrotropin-releasing hormone receptor (Homo sapiens) (UniProt P34981). Put plainly: qHTS assay to identify small molecule agonists of the thyrotropin-releasing hormone receptor (TRHR) signaling pathway (AID 1346891; calls by dose curve; also: series mostly up to about 58 µM). Summed up: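 TRHR-expressing HEK293 cells were plated 18 h at 37 °C/5% CO2, loaded with calcium dye 2 h at 37 °C, then given compound in DMSO; fluorescence was read kinetically for 3 min at 1 s intervals.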
Sequence of Thyrotropin-releasing hormone receptor (Homo sapiens) (P34981 whole entry, looked up): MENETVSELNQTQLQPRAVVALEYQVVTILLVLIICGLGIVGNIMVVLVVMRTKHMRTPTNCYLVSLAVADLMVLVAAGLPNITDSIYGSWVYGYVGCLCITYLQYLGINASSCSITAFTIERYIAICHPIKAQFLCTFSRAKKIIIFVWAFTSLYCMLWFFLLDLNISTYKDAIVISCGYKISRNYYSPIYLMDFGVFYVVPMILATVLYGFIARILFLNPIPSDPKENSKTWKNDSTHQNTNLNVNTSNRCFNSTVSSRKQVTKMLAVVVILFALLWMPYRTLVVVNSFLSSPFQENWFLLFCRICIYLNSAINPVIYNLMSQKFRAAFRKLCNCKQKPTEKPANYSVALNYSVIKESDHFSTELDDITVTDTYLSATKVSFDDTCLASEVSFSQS

SMILES strings stand for the structures. Values without a mark were called inactive. Records with an inconclusive call do not appear. Activity calls are given as the source filed them. Unless noted, calls follow the shape of the dose curve; as a rule, active = well fitted curve in the direction sought with a large enough effect in the repeat runs; inconclusive = weak or mixed curves; inactive = no such curve, though single readings can be large; an effect the other way counts as inactive or inconclusive.

Experimental findings from PubChem BioAssay (Tox21) are described below.
% is scaled to controls: 0 for no effect and ±100 for the full control effect.

Sequence of Cytochrome P450 2D6 (Homo sapiens) (P10635 whole entry, looked up): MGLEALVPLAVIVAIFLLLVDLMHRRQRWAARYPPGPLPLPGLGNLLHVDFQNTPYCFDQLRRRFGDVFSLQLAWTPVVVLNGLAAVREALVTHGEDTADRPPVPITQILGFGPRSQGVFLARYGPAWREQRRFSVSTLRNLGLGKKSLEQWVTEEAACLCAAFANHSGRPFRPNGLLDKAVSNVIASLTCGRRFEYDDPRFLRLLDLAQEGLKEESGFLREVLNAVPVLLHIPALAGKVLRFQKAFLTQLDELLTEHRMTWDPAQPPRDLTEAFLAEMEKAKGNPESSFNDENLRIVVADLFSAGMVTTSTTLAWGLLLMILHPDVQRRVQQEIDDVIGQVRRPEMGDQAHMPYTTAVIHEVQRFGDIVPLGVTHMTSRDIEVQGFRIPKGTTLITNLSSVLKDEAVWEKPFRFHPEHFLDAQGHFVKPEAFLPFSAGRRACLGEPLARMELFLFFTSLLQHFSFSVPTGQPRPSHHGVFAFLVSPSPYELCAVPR
Sequence of Cytochrome P450 2C9 (Homo sapiens) (P11712 whole entry, looked up): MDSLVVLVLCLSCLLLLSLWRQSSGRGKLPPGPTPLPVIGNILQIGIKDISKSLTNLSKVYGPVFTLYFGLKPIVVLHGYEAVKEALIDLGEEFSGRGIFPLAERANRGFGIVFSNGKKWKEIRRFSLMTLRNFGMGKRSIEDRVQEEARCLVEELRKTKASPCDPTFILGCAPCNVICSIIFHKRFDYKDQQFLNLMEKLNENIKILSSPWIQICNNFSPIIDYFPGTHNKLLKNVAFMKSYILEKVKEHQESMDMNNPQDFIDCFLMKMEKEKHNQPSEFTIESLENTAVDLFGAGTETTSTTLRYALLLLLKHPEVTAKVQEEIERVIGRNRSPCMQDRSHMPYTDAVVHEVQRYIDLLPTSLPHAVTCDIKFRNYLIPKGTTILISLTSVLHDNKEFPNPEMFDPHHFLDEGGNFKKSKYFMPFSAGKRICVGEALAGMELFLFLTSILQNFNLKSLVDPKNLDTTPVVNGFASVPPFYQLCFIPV
Sequence of Voltage-gated inwardly rectifying potassium channel KCNH2 (Homo sapiens) (Q12809 whole entry, looked up): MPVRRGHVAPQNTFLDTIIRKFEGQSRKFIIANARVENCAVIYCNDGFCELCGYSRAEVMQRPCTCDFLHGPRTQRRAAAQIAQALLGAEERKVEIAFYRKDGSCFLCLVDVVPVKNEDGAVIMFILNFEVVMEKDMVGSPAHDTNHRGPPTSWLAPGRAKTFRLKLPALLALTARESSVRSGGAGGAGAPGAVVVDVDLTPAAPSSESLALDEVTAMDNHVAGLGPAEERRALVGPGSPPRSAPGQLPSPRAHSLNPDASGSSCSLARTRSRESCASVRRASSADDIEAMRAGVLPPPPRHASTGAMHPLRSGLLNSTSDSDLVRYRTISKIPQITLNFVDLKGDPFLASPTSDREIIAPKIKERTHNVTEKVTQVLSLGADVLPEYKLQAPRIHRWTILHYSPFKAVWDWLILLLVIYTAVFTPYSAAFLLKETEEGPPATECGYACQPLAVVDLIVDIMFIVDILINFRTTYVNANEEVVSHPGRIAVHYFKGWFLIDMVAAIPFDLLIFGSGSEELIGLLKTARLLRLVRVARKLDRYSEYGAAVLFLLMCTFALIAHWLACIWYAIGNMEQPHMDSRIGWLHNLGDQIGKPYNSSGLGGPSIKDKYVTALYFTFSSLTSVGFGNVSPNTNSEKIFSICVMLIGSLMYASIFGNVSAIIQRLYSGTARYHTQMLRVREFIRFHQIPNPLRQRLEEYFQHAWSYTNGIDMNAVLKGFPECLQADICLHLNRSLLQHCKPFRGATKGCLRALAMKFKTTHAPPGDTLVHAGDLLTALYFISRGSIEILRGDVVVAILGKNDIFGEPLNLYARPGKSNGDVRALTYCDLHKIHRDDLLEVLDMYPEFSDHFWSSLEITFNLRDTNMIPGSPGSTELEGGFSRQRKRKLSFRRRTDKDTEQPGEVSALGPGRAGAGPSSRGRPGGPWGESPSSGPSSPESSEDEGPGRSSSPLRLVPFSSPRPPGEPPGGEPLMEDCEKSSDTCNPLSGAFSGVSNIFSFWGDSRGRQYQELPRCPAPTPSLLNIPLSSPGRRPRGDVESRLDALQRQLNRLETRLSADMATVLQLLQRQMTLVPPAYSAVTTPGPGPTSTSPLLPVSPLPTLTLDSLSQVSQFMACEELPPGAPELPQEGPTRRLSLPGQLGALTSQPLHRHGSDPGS
Sequence of Cytochrome P450 3A4 (Homo sapiens) (P08684 whole entry, looked up): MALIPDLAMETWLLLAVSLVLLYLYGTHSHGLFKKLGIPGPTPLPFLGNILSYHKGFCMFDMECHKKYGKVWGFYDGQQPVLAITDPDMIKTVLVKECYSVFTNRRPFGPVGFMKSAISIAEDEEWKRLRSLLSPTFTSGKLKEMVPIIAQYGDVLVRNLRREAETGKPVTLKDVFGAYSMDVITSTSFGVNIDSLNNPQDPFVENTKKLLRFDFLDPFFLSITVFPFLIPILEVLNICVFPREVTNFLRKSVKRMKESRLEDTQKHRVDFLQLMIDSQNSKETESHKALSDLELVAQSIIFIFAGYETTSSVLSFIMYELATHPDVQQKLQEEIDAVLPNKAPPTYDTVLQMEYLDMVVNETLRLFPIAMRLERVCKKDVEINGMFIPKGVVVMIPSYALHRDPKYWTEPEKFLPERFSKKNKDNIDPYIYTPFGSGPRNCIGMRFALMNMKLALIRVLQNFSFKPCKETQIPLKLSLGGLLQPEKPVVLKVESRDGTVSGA
Sequence of Cytochrome P450 2C19 (Homo sapiens) (P33261 whole entry, looked up): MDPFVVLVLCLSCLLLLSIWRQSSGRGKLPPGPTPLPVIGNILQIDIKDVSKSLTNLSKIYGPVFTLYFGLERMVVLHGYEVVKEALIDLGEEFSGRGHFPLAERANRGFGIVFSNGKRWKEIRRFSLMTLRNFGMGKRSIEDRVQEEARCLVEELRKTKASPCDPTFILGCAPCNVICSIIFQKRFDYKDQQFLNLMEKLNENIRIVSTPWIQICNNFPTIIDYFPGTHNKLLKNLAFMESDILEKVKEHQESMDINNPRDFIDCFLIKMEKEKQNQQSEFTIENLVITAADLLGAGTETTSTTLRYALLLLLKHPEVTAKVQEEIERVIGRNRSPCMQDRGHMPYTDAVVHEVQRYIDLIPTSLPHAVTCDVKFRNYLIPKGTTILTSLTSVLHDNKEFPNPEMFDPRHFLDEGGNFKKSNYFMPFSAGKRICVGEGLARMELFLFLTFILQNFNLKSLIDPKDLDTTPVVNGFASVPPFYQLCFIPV
Sequence of Cytochrome P450 1A2 (Homo sapiens) (P05177 whole entry, looked up): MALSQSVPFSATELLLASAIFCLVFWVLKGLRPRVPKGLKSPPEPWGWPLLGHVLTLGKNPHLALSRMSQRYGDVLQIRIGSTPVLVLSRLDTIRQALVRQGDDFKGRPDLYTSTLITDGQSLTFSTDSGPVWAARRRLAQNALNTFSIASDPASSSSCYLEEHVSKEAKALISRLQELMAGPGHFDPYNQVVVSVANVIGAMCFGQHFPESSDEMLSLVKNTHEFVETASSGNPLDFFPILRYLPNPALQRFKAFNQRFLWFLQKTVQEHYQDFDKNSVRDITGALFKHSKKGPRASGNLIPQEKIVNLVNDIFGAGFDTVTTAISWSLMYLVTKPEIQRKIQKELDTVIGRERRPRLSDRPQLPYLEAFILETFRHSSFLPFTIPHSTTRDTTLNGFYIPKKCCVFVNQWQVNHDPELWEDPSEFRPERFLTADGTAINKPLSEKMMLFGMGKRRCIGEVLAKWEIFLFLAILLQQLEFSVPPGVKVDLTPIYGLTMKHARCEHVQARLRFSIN

Consider `O=C1NCCN1`, for which the Potency entry in test [1], in test [2], in test [3], in test [5], in [6] and in [9] was “inactive” throughout. Besides, the Potency entry in test [10] and in test [11] was “inactive” throughout. Further, the outcome in [4] was inactive. Besides, the Potency was 21.5 µM (active) in test [7] and 34.1 µM (active) in [8].

Consider `CCn1cc(C(=O)O)c(=O)c2cc(F)c(N3CCNCC3)nc21`, for which the Potency entry in [1], in test [2], in test [3], in test [5], in test [6] and in test [13] was “inactive” throughout. For the same molecule, the Potency entry in test [14], in test [7], in [8], in test [9], in test [15] and in test [10] was “inactive” throughout. In test [11], the Potency entry is “inactive”. Besides, in test [4], the molecule was called inactive. Also, the max activation in test [12] is -1.42%.

As for `CNC(=O)N(c1ccccc1)c1ccccc1`, the Potency result in test [1], in [2], in test [5], in test [8], in [10] and in test [11] was “inactive” each time. For the same molecule, the Potency was 43.5 µM (active) in test [3], 48.8 µM (active) in test [6], 35.7 µM (active) in test [7] and 40.1 µM (active) in test [15]. Moreover, the molecule was called inactive in [4].

As for `COc1cc2ncnc(Nc3ccc(F)c(Cl)c3)c2cc1OCCCN1CCOCC1`, the Potency result in test [16] and in test [10] was “inactive” in each case. For the same molecule, the Potency was 29.8 µM (active) in test [3], 13.8 µM (active) in test [7] and 38.9 µM (active) in [8]. The max activation in test [12] was -4.52%.

In the case of `CCCC(=O)O[C@]1(C(=O)COC(=O)CC)CC[C@H]2[C@@H]3CCC4=CC(=O)CC[C@]4(C)[C@H]3[C@@H](O)C[C@@]21C`, the activity change, negative = cytotoxicity is 12.4% [at 19 µM] in test [1], 11.7% [at 19 µM] in test [3] and 3.19% [at 19 µM] in [5]. For the same molecule, the caspase activation in test [2] was -2.33% [at 19 µM]. For the same molecule, the caspase-3/7 activation in [4] was 1.2% [at 19 µM]. For the same molecule, the activation in test [6] is -1.9% [at 19 µM]. In addition, the activity change, negative = inhibition is -0.0142% [at 23.6 µM] in [7], -11.3% [at 23.6 µM] in [8], 11.6% [at 23.6 µM] in test [9] and 4.88% [at 15.8 µM] in test [10]. Moreover, the Potency entry in test [15] is “inactive”.

Consider `CC(C)(C)CC(C)(C)c1ccc(OCCO)cc1`, for which the Potency result in test [16] and in test [14] was “inactive” in each case. Further, the Potency in [3] is 54.2 µM (active); in test [5], 48.3 µM (active); in test [13], 3.55 µM (active); in test [8] it was 79.2 µM (active); in [9] it was 31.5 µM (active); in test [11], 17.7 µM (active). The molecule was called inactive in test [4]. Further, in test [12], the max activation is -7.23%.

As to `O=C(c1ccc(O)cc1)c1ccc(Cl)cc1`, the Potency entry in test [16], in [2], in test [5] and in test [10] was “inactive” in each case. Also, the molecule was classed as inactive in test [4]. Moreover, the Potency in test [6] was 24.9 µM (active); in [7], 64.7 µM (active); in [9], 25.7 µM (active); in [15], 18.2 µM (active).

Consider `CC[C@@H]([C@H](C)O)n1ncn(-c2ccc(N3CCN(c4ccc(OC[C@@H]5CO[C@@](Cn6cncn6)(c6ccc(F)cc6F)C5)cc4)CC3)cc2)c1=O`, for which the Potency result in test [16] and in test [15] was “inactive” in each case. Moreover, the Potency was 7.5 µM (active) in test [3] and 10.6 µM (active) in test [6]. For the same molecule, the molecule was called inactive in [4].

Consider `Nc1nccs1`, for which the Potency entry in [1], in test [2], in [3], in [5], in test [6] and in test [13] was “inactive” in each case. The Potency entry in [14], in test [9], in test [10] and in test [11] was “inactive” throughout. Further, in [4], the molecule was classed as inactive. In addition, the max activation in test [12] is -2.81%. Besides, in [7], the Potency was 31.7 µM (active).

On to `CC1=CC(=O)CC(C)(C)C1(O)/C=C/C(C)=C\C(=O)O` (stereo unspecified), for which the Potency result in test [1], in test [2], in test [3], in test [5], in [6] and in [7] was “inactive” in each case. Besides, the Potency entry in test [8], in [9] and in [10] was “inactive” throughout. In addition, in test [4], the molecule was classed as inactive.
